Source: PubChem
SW480 rereplic – DNA re-replication induction in SW480 cells | SW480 DNA re-replication, Hoechst DNA content imaging, 48 h | Potency, µM (highest dose often 46.1 µM), for inactives: at the top dose re-replication activation, usual class: activators | 1.8% of 340,000 active | AID 624297; note: % of control where 0% means no effect; nearly all actives have a fitted effect of over 55% in size
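SW480 cells exposed to compounds for 48 hr at 37 C, 5% CO2, then Hoechst-stained 40 min. Nuclear DNA content imaged by fluorescence scanning (405 nm excitation, 500-530 nm emission); re-replication scored as increased high-intensity nuclei.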
HT1080 IDH1KD tx – kills HT-1080 cells with IDH1 knockdown | HT-1080 IDH1 knockdown viability, ATP luminescence, 48 h | Potency, µM (doses to about 46.1 µM), for inactives: top-dose activity, negative = toxicity, actives largely listed as cytotoxic | 2% of 360,000 active | AID 686971;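 note: 0% = DMSO wells and -100% = cell-free medium wells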
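HT-1080-IDH1KD cells (IDH1 knocked down), 750/well in RPMI with 5% FBS, treated with compound 48 h at 37 degrees C. Viability by CellTiter-Glo luminescence, normalised to DMSO and no-cell wells; concentration-response curves classed.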
HT1080-NT tox – kills 2HG-producing HT-1080-NT fibrosarcoma cells. HT-1080-NT fibrosarcoma viability, CellTiter-Glo ATP luminescence, 48 h. Potency, µM (doses to about 46.1 µM), for inactives: at the highest dose activity, negative = less viability, usual class: cytotoxic. 1.6% of 360,000 active;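 note: NT is the 2HG producing partner of a matched IDH1 knockdown line; 0% = DMSO-treated cells and -100% = media-only wells without cells; nearly all actives have a fitted effect of over 55% in size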
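Viability by CellTiter-Glo luminescence after 48 h compound exposure at 37C of HT-1080-NT cells (750/well, RPMI, 5% FBS). % activity scaled between DMSO wells and medium-only wells, then curve-fitted and categorized by curve class.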
KB-V1 cytotox – KB-V1 MDR subline cytotoxicity; KB-V1 MDR cells viability, CellTiter-Glo, 72 h; Potency, µM (series often up to 46.1 µM), most hits filed as cytotoxic; 3.4% of 400,000 active; AID 1347076; note: % is set by controls: 0 for no effect and ±100 for the full control effect; nearly all actives have a fitted effect of over 60% in size
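Drug-selected KB-V1 cells, grown in DMEM lacking phenol red with 10% FBS, receive compound titrations; after three days at 37 degrees C, surviving cell ATP is quantified by CellTiter-Glo luminescence and responses normalized and curve-fitted.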
MCF10A rereplic – induces DNA re-replication in MCF 10a normal breast cells; AID 624296; MCF 10A DNA re-replication, Hoechst nuclear intensity, 48 h; Potency, µM (top dose mostly 46.1 µM), without a hit: at the highest dose activity, positive = re-replication, usual class: activators; 2.9% of 350,000 active; note: % of control where 0% means no effect; nearly all actives have a fitted effect of over 50% in size
KB-3-1 tox – KB-3-1 parental cell cytotoxicity; KB-3-1 viability, CellTiter-Glo ATP luminescence, 72 h; 1.4% of 400,000 active; AID 1347075; Potency, µM (highest dose often 46.1 µM), actives largely listed as cytotoxic; note: % is set by controls: 0 for no effect and ±100 for the full control effect; nearly all actives have a fitted effect of over 60% in size
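Using CellTiter-Glo luminescence, growth of non-resistant KB-3-1 adenocarcinoma cells is assessed 72 h after pin-tool compound addition at 37 °C. Normalized responses across the concentration series yield fitted curves.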
An asterisk follows results filed as active; i = inactive; ? = inconclusive; · = no result shown; [ ] = remark or other dose. Most compounds without a hit are left out; they make up all but 8% or so of the library. Calls come from the whole dose curve; as a rule, active = well fitted curve in the direction sought with a large enough effect; inconclusive = small, poorly fitted or top-dose-only effect, or another doubt; inactive = no such curve, though single readings can be large; an effect the other way counts as inactive or inconclusive. Potency is the fitted concentration of half-maximal effect.

SMILES	SW480 rereplic	HT1080 IDH1KD tx	HT1080-NT tox	KB-V1 cytotox	MCF10A rereplic	KB-3-1 tox
CC1=C(C(=O)OCC2CCCO2)C(c2cccc(C(F)(F)F)c2)C2=C(CC(c3ccco3)CC2=O)N1 (stereo not given)	?	?	-28.2%	?	?	15.8µM*
O=C(N/N=C1\CCc2ccccc21)c1ccncc1	?	-9.4%	-9.2%	i	2.8%	i
CC(=O)c1cccc(NC(=O)c2c(N3CCCC3=O)c3cc(F)ccc3n2C)c1	·	·	·	?	·	i
CCOc1ccccc1N1CCN(C(=O)Cc2ccc(S(=O)(=O)N3CCOCC3)s2)CC1	?	1.4%	-3.4%	23.1µM*	2.1%	i
COc1ccc(NC(=O)C2(C)Cc3c(-c4cccc(NC(C)=O)c4)ccnc3O2)cn1 (stereo not given)	·	?	?	i	·	2.06µM*
O=C(Cn1cc([N+](=O)[O-])ccc1=O)NC1CCCCC1	3.6%	1.0%	-2.2%[9.24 µM]	i	-7.6%	i
O=C(c1ccc(Cl)cc1)C1C2C(=O)N(c3ccccc3)C(=O)C2C2CCCN21 (stereo not given)	-12.0%	13.5%	8.7%	i	-10.0%	i
O=C(O)c1ccc(Cl)cc1Nc1nc2cc(Cl)ccc2o1	5.5%	-2.9%	-11.4%	16.4µM*	20.6µM*	16.4µM*
Cc1cc(=O)[nH]c(N/N=C/c2cccc(Br)c2)n1	-10.7%	0.3%	0.4%	i	2.3%	i
COc1ccc(CNC[C@@H](CCCCN(C)Cc2ccc(OC)cc2)N2C[C@H](c3ccccc3)N(CCc3ccc(Cl)c(Cl)c3)C(=O)C2=O)cc1	-8.2%	23.1µM*	18.4µM*	i	?	i
CCN1CCC(CN2CCNC2=S)CC1	16.4µM*	13.7%	13.3%	i	-13.9%	i
Cc1ccsc1/C=N\NC(=O)c1n[nH]c2c1CCC2	13µM*	7.31µM*	6.51µM*	4.61µM*	8.2µM*	3.26µM*
Cc1ccc(NC(=O)COC(=O)c2nn(-c3ccc(Cl)cc3)cc2O)cc1	-0.2%	?	?	i	?	i
Cc1ccc(Cn2c(=N)n(CC(O)COc3ccccc3)c3ccccc32)cc1 (stereo not given)	?	?	-20.8%	16.4µM*	11.8%	i
Cc1cc(=O)n2c(C(=O)Nc3ccc(C(=O)OC(C)C)cc3)c(C(=O)Nc3ccccc3)sc2n1	-81.3%	-22.6%	?	i	16.4µM*	i
Cc1nc2nc(SCC(=O)NC3CCC(C)CC3)nn2c(C)c1Cc1ccccc1 (stereo not given)	·	·	·	i	·	i
Cc1ccc(NS(=O)(=O)c2ccc3nc(-c4ccccc4)[nH]c3c2)cc1Cl	·	·	·	i	·	?
CCN(CC(=O)NC1CCS(=O)(=O)C1)S(=O)(=O)c1ccc(Cl)cc1C(F)(F)F (stereo not given)	-9.3%	4.3%	0.2%	i	4.8%	i
O=C(NCC1CCN(Cc2ccccc2F)CC1)Nc1ccc(F)c(Cl)c1	·	·	·	i	·	i
CCc1c(C)c(C#N)c2nc3ccccc3n2c1NC	-2.2%	-2.0%	-4.5%	i	0.1%	i
O=C(NC1CCCCCC1)c1ccc([N+](=O)[O-])s1	18.4µM*	?	?	i	?	?
Clc1cccc(Cl)c1C1Nc2cccc3cccc(c23)N1	?	?	?	i	18.4µM*	?
COC(=O)CCn1nc(-c2ccc(Cl)cc2)c2ccccc2c1=O	-7.4%	-0.1%	-9.8%	i	2.6%	i
COc1cccc(/C=N/n2c(=S)n(C)c3cc(C)c(C)cc32)c1OC	-4.3%	-0.5%	-3.4%	16.4µM*	6.1%	i
O=C(c1cccc(N2CCCC2=O)c1)N1CCN(c2cccc(Cl)c2)CC1	-4.7%	13µM*	?	?	0.1%	5.17µM*
COc1ccc(C(CCNC(C)c2ccccc2)c2ccc(F)cc2)cc1 (stereo not given)	-51.8%	18.4µM*	?	11.6µM*	?	?
O=C(Nc1cc(S(=O)(=O)N2CCOCC2)ccc1Cl)c1cc([N+](=O)[O-])ccc1Cl	11.6µM*	20.6µM*	9.2µM*	?	81.4%	?
